Screening results (PubChem BioAssay)
The full list was thinned out, with hits kept by preference.
AmpC inh detg: AmpC beta-lactamase inhibition with detergent present; P00811; AmpC hydrolysis of nitrocefin, absorbance 480 nm, 0.01% Triton; Potency, µM (titrated, usually from 114 µM), for inactives: at the highest dose activity change, negative = inhibition, most hits filed as inhibitors; 0.041% of 370,000 active;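 also: potency is read from the fitted curve at half-maximal effect; 0% = no-compound wells and -100% = no-enzyme wells; nearly all actives have a fitted effect of over 25% in size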
Target sequence (P00811 whole entry, looked up): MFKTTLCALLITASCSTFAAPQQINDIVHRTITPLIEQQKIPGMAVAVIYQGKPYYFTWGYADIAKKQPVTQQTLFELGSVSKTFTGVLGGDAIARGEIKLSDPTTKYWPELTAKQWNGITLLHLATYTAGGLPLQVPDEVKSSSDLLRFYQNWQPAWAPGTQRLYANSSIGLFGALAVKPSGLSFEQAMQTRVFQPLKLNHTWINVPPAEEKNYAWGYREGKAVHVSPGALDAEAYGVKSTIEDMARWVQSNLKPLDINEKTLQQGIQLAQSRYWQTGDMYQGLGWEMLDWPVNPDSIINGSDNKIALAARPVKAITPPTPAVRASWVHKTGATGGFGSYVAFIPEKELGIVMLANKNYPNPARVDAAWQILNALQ
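20 mM phosphate pH 7.0 + 0.01% (detergent screen) or 0.0001% Triton X-100; 5.3 nM AmpC reagent; cpd preinc 15 min RT; nitrocefin (800 uM stock) to start; A480 q20 s × 4 min; Activity was normalised to no-enzyme and no-compound control wells.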
SARS PLpro yeast: SARS-CoV PLP inhibition in yeast | Potency, µM (top dose mostly 32.9 µM), without a hit: at the highest dose activity, positive = growth rescue, usual class: activators | 0.19% of 330,000 active | S. cerevisiae expressing SARS-CoV PLpro, growth rescue; calls by dose curve; also: potency is read from the fitted curve at half-maximal effect; 0% is about no effect; nearly all actives have a fitted effect of over 55% in size
AMA1 RON2 block: AMA1-RON2 (P. falciparum) interaction inhibition | AlphaScreen AMA1-biotinylated RON2 peptide binding | Potency, µM (doses to about 58.2 µM), inactives show at the top dose activity change, negative = inhibition, usual class: inhibitors | 0.2% of 360,000 active | AID 720542;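 also: potency is read from the fitted curve at half-maximal effect; 0% = vehicle wells and -100% = peptide control; nearly all actives have a fitted effect of over 45% in size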
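AMA1 (3D7) with his tag at 25 nM final met compounds first, then biotinylated RON2 peptide at 25 nM; detection used donor plus acceptor beads, 10 µg/mL apiece, read by AlphaScreen after 30 min at room temperature.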
Shiga toxin inh: inhibitors of Shiga toxin in Vero cells; inhibition, % at 38.7 µM; 9.2% of 290,000 active; Vero cells, Shiga toxin protein synthesis inhibition reporter; AID 2315; in the data active = inhibition mostly above about 28%, no sharp cut-off; inactive = mostly below about 43%; also: 0% is about no effect
Cycloheximide cs: counter-screen hit for Shiga toxin inhibitors, cycloheximide; cell reporter, cycloheximide protein synthesis inhibition counterscreen; max response, %; 12% of 300,000 active; AID 2314; in the data active = max response mostly above about 13%, no sharp cut-off; inactive = mostly below about 14%; also: read at 38.3 µM for the half of the compounds with a filed dose; 0% is about no effect
AmpC inh no detg: inhibitors of E. coli AmpC beta-lactamase without detergent; P00811; 0.52% of 330,000 active; AmpC nitrocefin hydrolysis, absorbance 480 nm, 0.0001% Triton; Potency, µM (series often up to 57.1 µM), for the others: at the highest dose activity change, negative = inhibition, most hits filed as inhibitors;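 also: potency is read from the fitted curve at half-maximal effect; plate controls were no compound for no effect and no enzyme for full effect; nearly all actives have a fitted effect of over 20% in size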
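AmpC (5.3 nM in the dispensed reagent) in 20 mM phosphate pH 7.0 with 0.01% (detergent screen) or 0.0001% Triton X-100 was preincubated with compounds for 15 min at room temperature. Nitrocefin was then added from an 800 uM solution, and hydrolysis was followed at 480 nm.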
Numbers without * were called inactive; u = inconclusive; x = not tested or not shown; ! = not active in a repeat; [ ] = dose if it differs, or a comment. Unless noted, calls follow the shape of the dose curve; as a rule, active = well fitted curve in the direction sought with a large enough effect; inconclusive = small, poorly fitted or top-dose-only effect, or another doubt; inactive = no such curve, though single readings can be large; an effect the other way counts as inactive or inconclusive.

SMILES | AmpC inh detg | SARS PLpro yeast | AMA1 RON2 block | Shiga toxin inh | Cycloheximide cs | AmpC inh no detg
CCOc1cccc(C(=O)Nc2nnc(-c3ccco3)s2)c1 | -3% | 6% | -13% | 92* | 31* | -42%
Cc1nnc(SCC(=O)N/N=C/c2ccc(-c3ccc(C)c(Cl)c3)o2)s1 | 1% | -12% | 22% | 40 | 17* | -5%
CC1CCN(c2nc3ccc(C(=O)N4CCN(Cc5ccccc5)CC4)cc3s2)CC1 | -15% | -1% | -24% | 85* | 52* | 123%
CC1CCN(C(=O)Cn2cc3c(n2)CCCC3)CC1 | u | -8% | -9% | 18 | 11 | 7%
Cc1ccc(Cn2cc(-c3ccccc3)nn2)cc1 | -23% | -7% | 1% | 86* | 57* | -26%
Cc1cnc(C(=O)Nc2ccccc2F)cn1 | -9% | -8% | 18% | 84* | 43* | 0%
Cc1onc(-c2ccccc2)c1C(=O)NC(=S)NNC(=O)c1ccc(O)cc1 | -11% | 1% | 48% | 38 | 7 | -37%
COc1ccc(NC(=O)c2c(N)no[n+]2[O-])cc1 | -8% | 1% | -8% | 48 | 16* | -9%
COc1ccc2c(CCNC(=O)c3ccco3)c[nH]c2c1 | -5% | -8% | -23% | 63* | 49* | -15%
COc1cc2ccccc2cc1C(=O)Nc1cc(-c2nc3ccccc3o2)ccc1C | 11% | x | x | x | x | x
Cc1ccc(-c2csc3nnc(SCC(=O)Nc4cccc(C)n4)n23)cc1 | -6% | -2% | 8% | 3 | 15 | -50%
Cc1cnc(C(=O)NCc2ccc(F)cc2)cn1 | u | 1% | -25% | 20 | 21 | -15%
Cc1ccc(/C=N/NC(=O)Cc2cccs2)o1 | -14% | -1% | 3% | 23 | 8 | -42%
CCOc1ccc(/C=C2\SC(=S)N(CC(=O)NCCCN3CCOCC3)C2=O)cc1 | 2% | -1% | 25% | 47* | 22* | 143%
CCC(=O)N1CCc2nc(-c3ccccc3)sc2C1 | 3% | 7% | 10% | 69* | 25* | 2%
Cc1cc(C)cc(OCCSc2nc(-c3cccs3)nc3cc(=O)[nH]n23)c1 | 4% | x | x | x | x | x
Cc1ccc(NC(=O)CCCn2c(=O)oc3ccccc32)c(O)c1 | -6% | 3% | -15% | 16 | 12* | -32%
O=[N+]([O-])c1cccc(-c2ccc(/C=N/NC(=S)Nc3cccc(F)c3)o2)c1 | 7% | 3% | 59% | 10 | 1 | -57%
COc1ccc(-c2oc3cccnc3c2/C=C/c2ccc(OC)c(OC)c2)cc1 | -9% | 2% | 49% | 17 | 9.9* | 26%
O=C(Cc1c(F)cccc1Cl)OCN1C(=O)c2ccccc2C1=O | -1% | 9% | -3% | -8 | -1 | -4%
O=C(COC(=O)c1ccc(O)cc1)Nc1ccc(Cl)cc1 | 1% | 0% | 4% | 52 | 31* | -11%
CC1(C(=O)OCC(=O)NC(=O)c2ccccc2)CC1(Cl)Cl (configuration not stated) | 5% | -3% | -21% | x | x | -15%
CCCC(=O)N1CCN(c2nc3ccc(Br)cc3s2)CC1 | -13% | -10% | -1% | 46* | 44* | 110%
O=[N+]([O-])c1ccc(-c2cn(-c3ccccc3)c(=S)[nH]2)cc1 | u | 5% | -4% | 22 | -1 | -31%
O=C(c1cnn(-c2nc3ccccc3s2)c1)c1ccccc1O | u | 5% | -16% | 47* | 30* | -15%
CC1CCN(CC(=O)Nc2ccc3c(c2)OCO3)CC1 | u | -4% | -4% | x | x | -5%
CCN(CC)CCN(C(=O)c1ccc(C(=O)c2ccccc2)cc1)c1nc2cc3c(cc2s1)OCO3 | 6% | -1% | -6% | 10 | 4 | -11%
O=[N+]([O-])c1ccc(Nc2ccc(Cl)cc2)nc1 | -10% | 0% | -9% | 4 | -5 | -1%
O=S(=O)(NCCCN1CCOCC1)c1ccc2c(c1)OCCO2 | -6% | 1% | -2% | -16 | -3 | 0%
